Reference: PubChem BioAssay AID2315 (National Center for Advancing Translational Sciences (NCATS), 2010)
About 27,000 (9.3%) of roughly 290,000 compounds were called active. Shown is part of a subset that was picked to be rich in actives. Unmarked numbers belong to inactive results. No stated cut-off is given here; in the data, active means inhibition mostly above about 28% (no sharp cut-off); inactive means mostly below about 43%.

Assay: A qHTS for Small Molecule Inhibitors of Shiga Toxin; further: 0% is about no effect
Conditions: Vero cells, Shiga toxin protein synthesis inhibition reporter; at 38.7 µM, stronger effect = higher value

| SMILES | inhibition |
| --- | --- |
| O=C(COc1nsnc1N1CCOCC1)Nc1ccccc1Cl | 5.96% |
| C=CCNC(=O)COc1coc(CN2CCN(Cc3ccccc3)CC2)cc1=O | -1.93% |
| O=C(COc1ccc(-c2ccccc2)cc1)NN=C1CCCC1 | -0.705% |
| CC(C)c1ccc2oc(=O)cc(CN3CCN(Cc4ccccc4)CC3)c2c1 | -3.05% |
| O=C(CCc1ccc(S(=O)(=O)NC2CCCCC2)cc1)NCc1ccccc1 | -10% |
| Cc1cc(C)c(S(=O)(=O)c2ccc(F)cc2C)c(=O)[nH]1 | 3.7% |
| O=C(/C=C/c1ccc(N2CCOCC2)cc1)c1ccccc1 | 68% (active) |
| Cc1ccc(NC(=S)NCc2ccccc2Cl)c(C)c1 | -19.8% |
| COc1ccc(Nc2ncnc3ccc(OC)cc23)cc1 | -8.31% |
| N/C(=N\OC(=O)COc1ccc([N+](=O)[O-])cc1)c1ccc(Br)cc1 | 2.73% |
| Cn1nccc1C(=O)N1CCCC(C(=O)c2ccc(Oc3ccccc3)cc2)C1 (stereo not given) | -15.3% |
| COc1cccc(/C=N/Nc2cc(C)nc(-c3ccccc3O)n2)c1O | 38.3% (active) |
| CS(=O)(=O)c1ccc(-c2nnn(CC(=O)Nc3ccc4c(c3)OCCO4)n2)cc1 | 20.6% |
| C[N+](C)(C)CCNC(=O)c1cc[n+](Cc2ccccc2)c(/C=N/O)c1 | -12.2% |
| CCOC(=O)c1cc2cc3ccccc3cc2oc1=O | 43.1% (active) |
| CCc1ccc(Oc2coc3cc(OC(=O)c4cc5ccccc5oc4=O)ccc3c2=O)cc1 | 22.7% |
| CCOC(=O)c1c(NC(=O)/C=C/c2ccco2)sc(C)c1C | -12.1% |
| COc1ccc(N=Nc2ccc(O)c(P(=O)(c3ccccc3)c3ccccc3)c2)cc1 | -5.57% |
| CN(CCc1ccccc1)c1ccc([N+](=O)[O-])cn1 | -3.15% |
| COc1ccc(-c2cc(=O)oc3cc(OCC(=O)N[C@@H](Cc4c[nH]c5ccccc45)C(=O)O)ccc23)cc1 | 1.78% |

| SMILES | inhibition |
| --- | --- |
| O=C(Nc1ccon1)c1sc2ccccc2c1Cl | 88% (active) |
| O=C(NCCCc1ccccc1)c1cc(COc2c(F)cccc2F)on1 | 78.1% (active) |
| CCOc1ccc(C(=O)Nc2ccc(S(=O)(=O)Nc3cc(C)on3)cc2)cc1 | -6.4% |
| CN(CCN1CCOCC1)Cc1nc(-c2ccc3c(c2)OCO3)no1 | 13.4% |
| CCOc1ccccc1NC(=O)CCc1nnc2ccc(NCc3ccco3)nn12 | -9.81% |
| COc1cc(/C=N/Nc2nn3cnnc3c3ccccc23)cc(OC)c1OC | 18.6% |
| CN(Cc1ccccc1)C(=O)C1CCCN(c2ncnc3c2nc2n3CCCCC2)C1 (stereo not given) | 21.9% |
| O=C(Nc1cccc(NC(=O)c2ccco2)c1)c1cnccn1 | 7.98% |
| Cc1c(CCC(=O)O)c(=O)oc2cc3occ(-c4ccccc4)c3cc12 | -11.6% |
| Cc1ccc(C(=O)Nc2nc(N)n(-c3ccccc3)n2)cc1 | 38.4% (active) |
| Cc1ccc(Cc2cnc(NC(=O)/C(C#N)=C/c3ccc(-c4cccc([N+](=O)[O-])c4)o3)s2)cc1 | 19.7% |
| C/C(=N\Nc1ncc(Cl)cc1Cl)c1ccc(S(=O)(=O)NCc2ccco2)cc1 | 144% (active) |
| CC(=O)Nc1ccc(NC(=O)CSc2ncnc3c2cnn3Cc2ccccc2)cc1 | 3.21% |
| Cc1ccc(-n2nc(C)c(/C=N/NC(=O)c3cccs3)c2Cl)cc1 | 41% (active) |
| Cc1cc(C)nc(N/N=C/c2ccncc2)n1 | -5.35% |
| CCOc1ccc(CN2CCN(CCCc3ccccc3)C(CCO)C2)cc1 (stereo not given) | 1.09% |
| Cc1csc(NC(=S)Nc2cccc(Cl)c2)n1 | 126% (active) |
| O=C(Nc1cccc(Cl)c1N1CCOCC1)c1ccc2c(c1)OCCO2 | 121% |
| O=C(O)CN1CCN(C(c2ccccc2)c2ccccc2)CC1 | -10.2% |
| CCc1ccc(OCC(=O)NCC(c2ccc(Cl)cc2)N2CCCCC2)cc1 (stereo not given) | -3.91% |

| SMILES | inhibition |
| --- | --- |
| O=C(Nc1ccccc1Cl)Nn1cnnc1 | 14.1% |
| CCN(CC)CCN1C(=O)C2C(C(=O)Nc3ccc(Br)cc3)C3C=CC2(O3)C1C(=O)NC1CCCCC1 (stereo not given) | -12% |
| COc1cc(C(=O)N2CCN(C)CC2)cc(OC)c1OC | -8.49% |
| CC(C(=O)c1ccc(-c2ccccc2)cc1)[n+]1cccc(Br)c1 (stereo not given) | -5.48% |
| CCCc1nn(C)c2c(=O)[nH]c(-c3cc(S(N)(=O)=O)ccc3OCC)nc12 | -4.47% |
| COc1ccc(-c2noc(C(C)NS(=O)(=O)c3ccc(NC(C)=O)cc3)n2)cc1 (stereo not given) | -7.2% |
| CC(NC(=O)Nc1ccc2c(c1)OCO2)c1ccncc1 (stereo not given) | 19.2% |
| Cc1ccc(-c2cc(N)on2)cc1 | 108% (active) |
| CCOC(=O)c1cn(Cc2cccc(C)c2)nn1 | 1.57% |
| CCn1c(CNC(=O)c2cc(OC)c(OC)c(OC)c2)cc2cc(C)ccc21 | 2.16% |
| CCn1c(SCCC(C)C)nnc1-c1c[nH]c2ccccc12 | -3.59% |
| COc1cc(NC(=O)CN2C(=O)NC(C)(c3ccc(OC(F)F)cc3)C2=O)cc(OC)c1OC (stereo not given) | -3.05% |
| COc1ccc(C(=O)NCCc2ccc(S(N)(=O)=O)cc2)cc1OC | 21% |
| CC(Oc1cccc(Cl)c1)C(=O)NC1CC(C)(C)NC(C)(C)C1 (stereo not given) | -11.3% |
| CCc1nnc(NC(=O)CCC(=O)N2CCN(c3cc(C)ccc3C)CC2)s1 | 2.43% |
| COc1ccc(N2CCN(C(=O)CSc3nc4cc(OC)c(OC)cc4cc3C#N)CC2)cc1 | 18.6% |
| COC(=O)c1cc(NS(=O)(=O)c2ccc3c(c2)c(=O)n(C)c(=O)n3C)cc(C(=O)OC)c1 | -1.69% |
| O=[N+]([O-])c1ccc2nc(-c3ccccn3)[nH]c2c1 | 102% (active) |
| O=C(CSCc1ccccc1)Nc1ccccc1 | 50.8% (active) |
| Cc1cc(SCC(=O)c2ccccc2)nc(SCC(=O)c2ccccc2)n1 | 51.3% |
